Sampled rows, rich in hits. Any-hit rate of the full collection: about 4.8%.
SKKanGAS inh: blocks kanamycin growth of S. pyogenes SKKanGAS strain; AID 1662; 1.3% of 300,000 active; BacTiter-Glo, 6 h; inhibition, % at 7.5 µM;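 active means mean replicate score, as percent of positive control median, at least 50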;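 further: strain carries kanamycin resistance gene driven by streptokinase promoter and grows in 40 µg/ml kanamycin; loss of luminescence reflects streptokinase promoter inhibition or plain growth inhibition; 0% = median of DMSO wells and 100% = positive control at its reference dose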
TIM10 inh: TIM10 yeast growth inhibition | 1.4% of 330,000 active | S. cerevisiae TIM10 strain growth, BacTiter-Glo luminescence, 24 h | inhibition, % at 10 µM;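 active means inhibition of 40% or more at the single tested concentration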;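 further: wild-type TIM10 isogenic control strain grown at permissive 25 °C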
tim23-1 inh: tim23-1 yeast growth inhibition | 1.3% of 330,000 active | inhibition, % at 20 µM | S. cerevisiae tim23-1 growth, BacTiter-Glo luminescence, 24 h | AID 463212;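 active means growth inhibition of the mutant yeast at or above 50%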;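 further: temperature-sensitive mutant grown at 25 °C; plate controls were DMSO-treated mutant yeast for no effect and medium wells lacking yeast for full effect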
PfHsp90 yeast 2: growth inhibition of yeast expressing Plasmodium Hsp90; inhibition, % at 9.4 µM; 0.32% of 310,000 active; S. cerevisiae expressing PfHsp90, BacTiter-Glo ATP, 48 h; yeast lacking PDR1 and PDR3 efflux regulators; AID 504621;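 active means every replicate shows inhibition above about 80%, whatever the replicate mean, limit read from the data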;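 further: 0% = DMSO neutral controls and 100% = 20 µM radicicol positive controls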
tim10-1 inh: growth inhibitors of tim10-1 mutant yeast. S. cerevisiae tim10-1 ts strain growth, BacTiter-Glo, 24 h. inhibition, % at 20 µM. 2.2% of 330,000 active;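 active means inhibition of at least 40%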;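 further: mutant grown at 25 °C; 0% = DMSO wells with yeast and 100% = wells holding no yeast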
NALP1 yeast inh: blocks the NALP1 inflammasome reconstituted in yeast | 0.61% of 280,000 active | inhibition, % at 10 µM | S. cerevisiae NALP1/ASC/caspase-1 growth, X-gal OD620, 72 h | AID 2071; in the data active means inhibition mostly above about 24%, no sharp cut-off; inactive means mostly below about 32%
* = called active by the depositor; / = no result given.

SMILES | SKKanGAS inh | TIM10 inh | tim23-1 inh | PfHsp90 yeast 2 | tim10-1 inh | NALP1 yeast inh
Cc1cccc(C(=O)Nc2cccc(C(=O)N/N=C/c3ccccn3)c2)c1 | -3 | 14 | 19 | 35 | 15 | 2
O=C(COC(=O)c1n[nH]c(=O)c2ccccc12)c1ccccc1 | -2 | 7 | 9 | 4 | 21 | -1
O=C(NNC1=Nc2ccccc2SC1)c1ccc(Cl)cc1 | 90* | -14 | -6 | -19 | 7 | /
Cc1ccc(Cl)cc1N1CCN(Cc2nc3c(c(=O)[nH]c(=O)n3C)n2Cc2ccccc2F)CC1 | 79* | 3 | 36 | -17 | 30 | /
O=C(NC(=S)NNC(=O)c1ccccc1O)c1ccco1 | 65* | / | / | 23 | / | 22
COc1ccc(CC(=O)Nc2cccnc2)cc1 | -3 | -3 | 12 | -11 | -1 | 18
Cn1nnnc1SCC1=C(C(=O)O)N2C(=O)C(NC(=O)Cn3nc(C(F)F)cc3C3CC3)C2SC1 (stereo not drawn) | 104* | 5 | 10 | -6 | 15 | 3
COc1cc2nc(=S)n3[nH]c(COc4ccccc4C)nc3c2cc1OC | 64* | 16 | 10 | -10 | 11 | 23
CC(C)OC(=O)c1nnn(-c2nonc2N)c1CSc1ccccn1 | -1 | -15 | 29 | -13 | 13 | 17
C1=C(c2ccccc2)CCN(c2nc3ccccc3n3cnnc23)C1 | -1 | 18 | 22 | -6 | 39 | 41*
COCc1ccc(C(=O)N2CCCC(N(C)Cc3ccccc3)C2)s1 (stereo not drawn) | -2 | 1 | 14 | 7 | -1 | 12
C/C(=N\NC(=O)c1cccc2ccccc12)c1ccccn1 | 79* | 6 | 34 | 2 | 8 | -14
COc1ccc(C(=O)N/N=C(\C)c2ccccn2)cc1OC | 38 | 11 | 12 | -5 | 26 | -7
CCCCNc1nc(-c2ccccc2)nc(-n2ccnc2)n1 | 1 | 10 | 15 | / | 15 | 44*
C=CCn1c(C)c(C(C)=O)c(SC)nc1=S | -13 | 6 | 2 | -36 | -10 | -7
NC1CCN(c2nc3c(cc2F)c(=O)c(C(=O)O)cn3-c2ccc(F)cc2F)C1 (stereo not drawn) | 103* | 6 | -23 | -12 | 3 | /
CCOC(=O)COc1ccc2nsnc2c1 | 1 | 18 | 9 | 16 | -14 | 25
CC(C)NC(=O)c1ccccc1NC(=O)CS(=O)(=O)Cc1ccccc1 | -12 | -4 | 13 | -15 | 18 | 36*
c1ccc(-c2csc3ncnc(N4CCc5ccccc5C4)c23)cc1 | 89* | / | / | -16 | / | 15
COc1ccccc1N1CCN(C(=O)CN2C(=O)c3cccc4cccc(c34)C2=O)CC1 | -2 | 20 | 29 | -19 | 30 | 26
Cn1cccc1C(=O)NC(=O)COC(=O)c1ccc(S(C)(=O)=O)cc1 | / | -3 | 10 | -31 | 1 | /
COCCCN1Cc2cccc(C(=O)O)c2C1=O | -1 | -6 | -4 | -17 | -14 | 38*
Cc1ccccc1OCc1nc2ccccc2c(=O)n1N | -10 | 2 | 15 | -37 | -4 | -6
O=C1OC(c2ccc(F)cc2)=N/C1=C\c1ccc(Br)o1 | 0 | -12 | 39 | 14 | 0 | -3
CCOC(=O)c1sc(NC(=O)C(C)(C)C)cc1C | 4 | 31 | 33 | 27 | 34 | 36
SMILES | SKKanGAS inh | TIM10 inh | tim23-1 inh | PfHsp90 yeast 2 | tim10-1 inh | NALP1 yeast inh
CC(C)OCCCNC1=C(Cl)C(=O)c2ccccc2C1=O | -3 | 2 | 46 | / | 30 | 0
Cc1ccc(C)c(C(=O)CN2C3=NCCCN3c3ccccc32)c1 | -8 | 5 | 11 | -17 | 7 | 33*
Cc1sc2nc(C3CC3)nc(SCC(=O)NCc3ccco3)c2c1C | 5 | -44 | 19 | 84* | 12 | 18
Cc1cccc(N2C(=O)C=CC2=O)c1 | / | / | / | 117* | / | /
Cc1ccc(S(=O)(=O)Nc2ccc3cc([N+](=O)[O-])ccc3c2[N+](=O)[O-])cc1 | / | / | / | 111* | / | /
CC1C(=O)NN=C1C(=O)N/N=C\C(Br)=C\c1ccccc1 (stereo not drawn) | -17 | 29 | 34 | 13 | 29 | 21
O=C(Cn1c(NCCCO)nc2ccccc21)c1ccc([N+](=O)[O-])cc1 | 5 | -2 | 10 | 9 | 1 | -4

Screening results from PubChem BioAssay.
